Records with an inconclusive call do not appear. A structure can be active in one record and inactive in another. Activity calls are given as the source filed them. The calls were made as follows: active = hit-call score of the fitted dose curve at least 0.9, where 1 is the maximum; inconclusive = response in the unintended direction; inactive = score below 0.9.
Columns and labels:
[1] = biological target: T1, Estrogen receptor (Homo sapiens) + Estrogen receptor beta (Homo sapiens) (UniProt P03372+Q92731); assay: OT_ER_ERaERb_0480: Odyssey Thera (OT) 8-hour HEK293T Protein-Complementation Assay for Estrogen Receptor-alpha/-beta Heterodimer (AID 2283352)
Procedure, shortened: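 Compound added to HEK293T cells carrying split-reporter-tagged ER-alpha and ER-beta LBDs, incubated 8 hours, then imaged by laser scanning cytometer. Signal rise in nucleus, or nucleus and cytoplasm, over vehicle was fitted in the positive direction.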

[2] = biological target: T1, Estrogen receptor (Homo sapiens) + Estrogen receptor beta (Homo sapiens); assay: OT_ER_ERaERb_1440: Odyssey Thera (OT) 24-hour HEK293T Protein-Complementation Assay for Estrogen Receptor-alpha/-beta Homodimer (AID 2283356);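 also: heteromer of ER alpha and ER beta binding domains; hits raise reporter fluorescence and both agonists and antagonists give an increase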
Procedure, shortened: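 Stable HEK293T PCA line, ERα LBD 310-547 + ERβ LBD 263-489 fused to reporter fragments; 24 h treatment; fluorescence read by laser scanning cytometry; positive fitting direction relative to DMSO.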

[3] = biological target: Estrogen receptor beta (Homo sapiens) (UniProt Q92731); assay: OT_ER_ERbERb_0480: Odyssey Thera (OT) 8-hour HEK293T Protein-Complementation Assay for Estrogen Receptor-beta/-beta Homodimer (AID 2283357);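 also: active means signal gain over DMSO baseline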
Procedure, shortened: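 Fluorescence intensity, nuclear for agonists and nuclear plus cytoplasmic for antagonists, was quantified by laser scanning cytometry versus vehicle after 8 h treatment. The cells were HEK293T stably carrying ER beta LBD fragment-complementation partners.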

[4] = biological target: Estrogen receptor (Homo sapiens) (UniProt P03372); assay: OT_ER_ERaERa_0480: Odyssey Thera (OT) 8-hour HEK293T Protein-Complementation Assay for Estrogen Receptor-alpha/-alpha Homodimer (AID 2283351);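 also: rise in fluorescence from reassembled reporter fragments on ERα LBD homodimer in nucleus or whole cell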
Procedure, shortened: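 HEK293T cells stably expressing the human ERα ligand-binding domain (aa 310-547) as a homodimer PCA were dosed with compound for 8 h. Gain of fluorescence intensity versus DMSO vehicle was read by laser scanning cytometry.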

[5] = biological target: Nuclear receptor subfamily 1 group I member 2 (Homo sapiens) (UniProt O75469); assay: NVS_NR_hPXR: NovaScreen (NVS) Nuclear Receptor Binding Assay for human Pregnane X Receptor (PXR) (AID 2283365);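 also: a drop in FRET signal versus DMSO baseline means the compound binds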
Procedure, shortened: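 Human PXR protein, cell-free; compound added, incubated 2 h, TR-FRET read. Signal decrease vs DMSO = binding. Screened 25 uM duplicate, actives re-run as dilution series.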

[6] = biological target: human Peroxisome Proliferator-activated Receptor alpha (PPARa), PPARA (gene 5465) (UniProt Q07869); assay: NVS_NR_hPPARa: NovaScreen (NVS) Nuclear Receptor Binding Assay for human Peroxisome Proliferator-activated Receptor alpha (PPARa) (AID 2283359);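 also: activity means loss of TR-FRET signal versus DMSO baseline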
Procedure, shortened: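 Cell-free TR-FRET binding assay with extracted PPARα protein, read 1 h after dosing. Primary screen in duplicate at 25 uM, with actives retested in concentration series. Loss of signal versus DMSO.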

[7] = biological target: guinea pig Sigma Receptor, Non-selective Binding, SIGMAR1 (gene 100135589) (UniProt Q60492); assay: NVS_OR_gSIGMA_NonSelective: NovaScreen (NVS) Nuclear Receptor Binding Assay for guinea pig Sigma Receptor, Non-selective Binding (AID 2283367)
Procedure, shortened: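 Radioligand displacement on guinea pig brain membranes, read by filter-based scintillation counting 1 h after dosing. Loss of signal versus DMSO; initial duplicate single-point screen at 25 uM, actives followed in concentration series.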

[8] = biological target: Androgen Receptor/SRC-1 Co-activator, AR (gene 367) (UniProt P10275); assay: OT_AR_ARSRC1_0960: Odyssey Thera (OT) 16-hour HEK293T Protein-Complementation Assay for Androgen Receptor/SRC-1 Co-activator (AID 2283353);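 also: actives raise the signal above DMSO so potency reflects increased AR and SRC-1 complex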
Procedure, shortened: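 HEK293T cells stably expressing AR and SRC-1 fused to split Venus YFP fragments via (Gly4Ser)2 linkers were dosed for 16 h. Nuclear/cytoplasmic fluorescence ratio at 488 nm, ≥400 cells per image, fitted for gain of signal versus DMSO.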

[9] = biological target: Androgen Receptor/SRC-1 Co-activator, AR (gene 367) (UniProt P10275); assay: OT_AR_ARSRC1_0480: Odyssey Thera (OT) 8-hour HEK293T Protein-Complementation Assay for Androgen Receptor/SRC-1 Co-activator (AID 2283354);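 also: hits raise the complementation signal above DMSO so AC50 marks enhancers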
Procedure, shortened: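 HEK293T cells stably expressing AR and SRC-1 fused to Venus YFP fragments, imaged 8 h after dosing. Complementation fluorescence scored as nuclear/cytoplasmic ratio at 488 nm in at least 400 cells per image; gain fitted versus DMSO.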

[10] = biological target: Retinoic acid receptor alpha (Homo sapiens) (UniProt P10276); assay: NVS_NR_hRARa_Agonist: NovaScreen (NVS) Nuclear Receptor Binding Assay for human Retinoic Acid Alpha Receptor Agonism (RAR) (AID 2283361)
Procedure, shortened: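 Cell-free TR-FRET binding readout with extracted receptor protein, read 2 hours after dosing; gain-of-signal fitted relative to DMSO. Screened in duplicate at 25 uM, actives then run in concentration-response.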

[11] = test system: guinea pig Dopamine Transporter (DAT), gene 100714898; assay: NVS_TR_gDAT: NovaScreen (NVS) Transporter Assay for guinea pig Dopamine Transporter (DAT) (AID 2283369);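 also: active compounds lower bound radioligand signal relative to DMSO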
Procedure, shortened: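 Scintillation counts of filter-retained radioligand report binding to guinea pig striatal membranes after 2 h. Activity scored as signal loss relative to DMSO, first at 25 uM in duplicate, then in concentration series to 50 uM.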

PGR (gene 5241) = PGR (gene 5241) (UniProt P06401); assay: NVS_NR_hPR: NovaScreen (NVS) Nuclear Receptor Binding Assay for human Progestron Receptor (PR) (AID 2283360);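 also: active means loss of bound radioligand signal versus DMSO baseline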
Procedure, shortened: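 Radioligand competition binding on receptor extracted from T47D cells, read by scintillation counting 18 h after dosing. Loss of signal versus DMSO; primary screen in duplicate at 25 uM, actives followed in concentration series.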

[12] = biological target: Peroxisome proliferator-activated receptor gamma (Homo sapiens) (UniProt P37231); assay: NVS_NR_hPPARg: NovaScreen (NVS) Nuclear Receptor Binding Assay for human Peroxisome Proliferator-activated Receptor gamma (PPARg) (AID 2283370)
Procedure, shortened: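 Chemicals were tested first in duplicate at 25 uM, then in concentration series if active. Binding to cell-free PPARg protein was measured by fluorescence polarization after 2 h, with loss of signal scored against DMSO.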

[13] = biological target: human Thyroid Receptor Alpha (TRa), THRA (gene 7067) (UniProt P10827); assay: NVS_NR_hTRa_Antagonist: NovaScreen (NVS) Nuclear Receptor Binding Assay for human Thyroid Receptor Alpha Antagonism (TRa) (AID 2283362);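 also: activity is loss of signal relative to DMSO baseline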
Procedure, shortened: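 Extracted protein, cell-free; 1 h incubation after dosing; AlphaLISA chemiluminescence binding readout. DMSO = baseline/neg ctrl; signal loss = activity. Primary: duplicate, 25 uM; secondary: conc. series on actives.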

[14] = biological target: human Serotonin Transporter (SERT), SLC6A4 (gene 6532) (UniProt P31645); assay: NVS_TR_hSERT: NovaScreen (NVS) Transporter Assay for human Serotonin Transporter (SERT) (AID 2283372)
Procedure, shortened: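 Radioligand binding to native SERT in human platelet membranes, read by filter-based scintillation counting 1 h after dosing. Primary screen in duplicate at 25 uM; actives followed up in concentration series; loss of signal versus DMSO baseline.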

[15] = biological target: Glucocorticoid receptor (Homo sapiens) (UniProt P04150); assay: NVS_NR_hGR: NovaScreen (NVS) Nuclear Receptor Binding Assay for human Glucocorticoid Receptor (GR) (AID 2283363);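 as to AC50: activity is loss of specific radioligand binding signal relative to DMSO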
Procedure, shortened: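 Cell-free radioligand displacement assay on extracted human GR, read 16 h after dosing by filter-based scintillation counting. Screened in duplicate at 25 uM, then concentration series for actives; loss of signal versus DMSO baseline.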

Nuclear receptor subfamily 1 group I member 2 (Homo sapiens), sequence (O75469 whole entry, looked up): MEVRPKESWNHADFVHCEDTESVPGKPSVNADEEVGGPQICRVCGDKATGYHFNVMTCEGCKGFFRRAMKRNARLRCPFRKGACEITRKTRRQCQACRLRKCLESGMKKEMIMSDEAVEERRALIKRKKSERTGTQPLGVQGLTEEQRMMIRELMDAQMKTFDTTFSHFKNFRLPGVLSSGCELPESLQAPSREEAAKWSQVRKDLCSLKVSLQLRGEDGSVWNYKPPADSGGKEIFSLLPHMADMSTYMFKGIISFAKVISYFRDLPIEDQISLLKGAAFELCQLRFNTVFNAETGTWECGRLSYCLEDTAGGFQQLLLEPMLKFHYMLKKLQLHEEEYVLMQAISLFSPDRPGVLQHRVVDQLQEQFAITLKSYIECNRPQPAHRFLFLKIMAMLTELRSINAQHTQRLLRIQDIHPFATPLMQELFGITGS
Estrogen receptor beta (Homo sapiens), sequence (Q92731 whole entry, looked up, the tested form may be a part): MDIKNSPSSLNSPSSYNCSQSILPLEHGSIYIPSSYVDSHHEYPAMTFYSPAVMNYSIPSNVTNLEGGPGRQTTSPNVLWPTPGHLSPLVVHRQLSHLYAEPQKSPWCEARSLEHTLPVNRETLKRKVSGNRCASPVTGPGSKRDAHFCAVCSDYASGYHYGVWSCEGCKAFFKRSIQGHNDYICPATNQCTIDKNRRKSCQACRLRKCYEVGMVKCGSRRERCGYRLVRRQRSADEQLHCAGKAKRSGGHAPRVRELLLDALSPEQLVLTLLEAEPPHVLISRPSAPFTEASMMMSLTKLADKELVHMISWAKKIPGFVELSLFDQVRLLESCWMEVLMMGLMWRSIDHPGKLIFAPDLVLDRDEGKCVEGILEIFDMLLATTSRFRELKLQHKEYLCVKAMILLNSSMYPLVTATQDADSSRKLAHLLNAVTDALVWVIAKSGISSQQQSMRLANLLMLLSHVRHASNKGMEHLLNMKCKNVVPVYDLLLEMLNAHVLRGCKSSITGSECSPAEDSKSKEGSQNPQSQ
Androgen Receptor/SRC-1 Co-activator, AR (gene 367), sequence (P10275 whole entry, looked up, the tested form may be a part): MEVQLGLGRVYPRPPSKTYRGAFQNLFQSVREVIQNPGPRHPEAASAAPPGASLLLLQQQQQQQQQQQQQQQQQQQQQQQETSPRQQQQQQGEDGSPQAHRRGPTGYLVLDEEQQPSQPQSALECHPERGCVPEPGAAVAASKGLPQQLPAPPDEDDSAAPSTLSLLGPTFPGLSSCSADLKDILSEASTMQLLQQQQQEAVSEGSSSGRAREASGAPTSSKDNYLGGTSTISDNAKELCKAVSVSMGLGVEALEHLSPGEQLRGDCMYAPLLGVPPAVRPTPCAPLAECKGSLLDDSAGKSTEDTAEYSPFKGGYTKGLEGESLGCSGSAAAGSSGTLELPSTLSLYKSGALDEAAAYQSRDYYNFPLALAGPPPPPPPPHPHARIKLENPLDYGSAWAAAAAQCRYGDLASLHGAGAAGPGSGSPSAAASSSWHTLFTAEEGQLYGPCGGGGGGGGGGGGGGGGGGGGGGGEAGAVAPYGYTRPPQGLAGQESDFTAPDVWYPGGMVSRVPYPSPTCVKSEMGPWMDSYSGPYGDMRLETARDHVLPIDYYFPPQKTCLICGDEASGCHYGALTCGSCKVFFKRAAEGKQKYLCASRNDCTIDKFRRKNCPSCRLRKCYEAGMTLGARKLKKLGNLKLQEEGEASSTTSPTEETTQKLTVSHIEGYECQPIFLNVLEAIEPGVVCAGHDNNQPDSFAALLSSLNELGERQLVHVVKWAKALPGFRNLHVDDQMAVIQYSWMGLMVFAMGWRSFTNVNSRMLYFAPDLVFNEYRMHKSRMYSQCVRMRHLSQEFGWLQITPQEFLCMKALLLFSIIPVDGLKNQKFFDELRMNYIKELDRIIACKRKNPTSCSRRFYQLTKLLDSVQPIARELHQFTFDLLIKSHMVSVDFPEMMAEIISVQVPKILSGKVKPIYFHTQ
Glucocorticoid receptor (Homo sapiens), sequence (P04150 whole entry, looked up): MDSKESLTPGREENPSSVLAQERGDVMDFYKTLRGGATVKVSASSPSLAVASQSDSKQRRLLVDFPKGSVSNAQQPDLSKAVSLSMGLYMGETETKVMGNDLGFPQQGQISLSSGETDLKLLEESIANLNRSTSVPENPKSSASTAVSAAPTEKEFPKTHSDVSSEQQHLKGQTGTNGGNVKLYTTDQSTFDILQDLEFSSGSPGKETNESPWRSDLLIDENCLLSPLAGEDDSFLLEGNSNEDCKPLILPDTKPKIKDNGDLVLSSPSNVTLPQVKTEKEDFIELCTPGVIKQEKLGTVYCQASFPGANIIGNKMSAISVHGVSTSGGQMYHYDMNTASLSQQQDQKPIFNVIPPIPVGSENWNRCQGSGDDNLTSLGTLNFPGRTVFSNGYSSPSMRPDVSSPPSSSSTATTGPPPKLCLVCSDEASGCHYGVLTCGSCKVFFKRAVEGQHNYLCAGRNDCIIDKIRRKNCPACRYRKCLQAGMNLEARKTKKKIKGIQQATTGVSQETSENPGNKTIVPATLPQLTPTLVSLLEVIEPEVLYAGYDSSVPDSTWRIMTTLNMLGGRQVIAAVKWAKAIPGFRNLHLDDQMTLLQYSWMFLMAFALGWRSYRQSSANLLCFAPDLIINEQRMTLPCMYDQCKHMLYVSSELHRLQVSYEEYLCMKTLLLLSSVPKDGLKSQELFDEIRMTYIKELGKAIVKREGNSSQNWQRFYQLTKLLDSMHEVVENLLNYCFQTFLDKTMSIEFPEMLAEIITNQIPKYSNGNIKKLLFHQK
Peroxisome proliferator-activated receptor gamma (Homo sapiens), sequence (P37231 whole entry, looked up): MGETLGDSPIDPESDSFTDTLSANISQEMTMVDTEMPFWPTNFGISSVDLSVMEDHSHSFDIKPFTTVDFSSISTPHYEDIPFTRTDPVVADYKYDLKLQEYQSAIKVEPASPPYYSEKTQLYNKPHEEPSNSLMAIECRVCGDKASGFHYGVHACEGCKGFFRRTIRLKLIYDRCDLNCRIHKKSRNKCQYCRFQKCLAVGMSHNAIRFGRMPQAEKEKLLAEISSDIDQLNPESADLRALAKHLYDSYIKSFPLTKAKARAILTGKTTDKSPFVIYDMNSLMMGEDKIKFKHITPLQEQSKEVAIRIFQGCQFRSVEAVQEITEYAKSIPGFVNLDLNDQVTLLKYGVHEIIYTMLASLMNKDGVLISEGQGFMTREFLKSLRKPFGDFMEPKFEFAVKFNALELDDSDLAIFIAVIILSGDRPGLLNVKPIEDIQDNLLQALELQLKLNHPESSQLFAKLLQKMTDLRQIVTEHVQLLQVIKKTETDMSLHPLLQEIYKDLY
human Peroxisome Proliferator-activated Receptor alpha (PPARa), PPARA (gene 5465), sequence (Q07869 whole entry, looked up): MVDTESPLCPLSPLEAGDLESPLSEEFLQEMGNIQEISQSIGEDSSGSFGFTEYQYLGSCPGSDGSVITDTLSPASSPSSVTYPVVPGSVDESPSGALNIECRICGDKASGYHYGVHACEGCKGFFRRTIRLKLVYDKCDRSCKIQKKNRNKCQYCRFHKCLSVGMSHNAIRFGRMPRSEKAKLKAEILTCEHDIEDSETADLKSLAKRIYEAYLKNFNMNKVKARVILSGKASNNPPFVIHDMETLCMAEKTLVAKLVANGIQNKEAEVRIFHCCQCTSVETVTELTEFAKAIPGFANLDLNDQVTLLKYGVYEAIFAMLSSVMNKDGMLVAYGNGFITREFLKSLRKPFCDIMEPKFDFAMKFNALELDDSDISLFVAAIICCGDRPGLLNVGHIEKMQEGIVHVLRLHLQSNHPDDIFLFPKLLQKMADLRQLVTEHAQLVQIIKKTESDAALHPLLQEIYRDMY
Estrogen receptor (Homo sapiens), sequence (P03372 whole entry, looked up, the tested form may be a part): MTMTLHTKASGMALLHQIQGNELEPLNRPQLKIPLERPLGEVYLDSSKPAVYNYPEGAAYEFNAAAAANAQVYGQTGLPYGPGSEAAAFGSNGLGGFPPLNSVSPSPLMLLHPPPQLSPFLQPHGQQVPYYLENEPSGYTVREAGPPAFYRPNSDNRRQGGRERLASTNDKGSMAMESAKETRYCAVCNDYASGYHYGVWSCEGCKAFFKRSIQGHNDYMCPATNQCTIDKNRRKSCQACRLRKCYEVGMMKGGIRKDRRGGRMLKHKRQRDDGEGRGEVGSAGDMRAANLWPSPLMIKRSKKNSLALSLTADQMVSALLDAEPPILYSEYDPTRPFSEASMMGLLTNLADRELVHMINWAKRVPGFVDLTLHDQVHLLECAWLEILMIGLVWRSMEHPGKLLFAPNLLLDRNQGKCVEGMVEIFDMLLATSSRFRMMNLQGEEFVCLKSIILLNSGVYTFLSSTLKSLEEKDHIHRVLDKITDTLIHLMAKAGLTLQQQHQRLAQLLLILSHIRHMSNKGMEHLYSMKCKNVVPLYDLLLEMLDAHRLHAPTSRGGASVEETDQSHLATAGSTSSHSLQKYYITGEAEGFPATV
Retinoic acid receptor alpha (Homo sapiens), sequence (P10276 whole entry, looked up): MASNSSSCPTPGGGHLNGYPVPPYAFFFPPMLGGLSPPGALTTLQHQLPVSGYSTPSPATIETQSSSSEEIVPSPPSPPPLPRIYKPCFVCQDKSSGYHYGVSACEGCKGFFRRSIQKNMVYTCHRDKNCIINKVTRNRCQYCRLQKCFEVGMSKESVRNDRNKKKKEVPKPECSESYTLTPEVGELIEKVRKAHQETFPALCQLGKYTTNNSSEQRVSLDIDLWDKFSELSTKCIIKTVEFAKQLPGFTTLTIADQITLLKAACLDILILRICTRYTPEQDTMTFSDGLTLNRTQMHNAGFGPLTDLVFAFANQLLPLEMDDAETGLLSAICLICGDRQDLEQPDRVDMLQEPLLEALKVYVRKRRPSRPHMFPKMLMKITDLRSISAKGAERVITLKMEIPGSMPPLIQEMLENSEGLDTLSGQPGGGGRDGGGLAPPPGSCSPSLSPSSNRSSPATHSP
guinea pig Sigma Receptor, Non-selective Binding, SIGMAR1 (gene 100135589), sequence (Q60492 whole entry, looked up): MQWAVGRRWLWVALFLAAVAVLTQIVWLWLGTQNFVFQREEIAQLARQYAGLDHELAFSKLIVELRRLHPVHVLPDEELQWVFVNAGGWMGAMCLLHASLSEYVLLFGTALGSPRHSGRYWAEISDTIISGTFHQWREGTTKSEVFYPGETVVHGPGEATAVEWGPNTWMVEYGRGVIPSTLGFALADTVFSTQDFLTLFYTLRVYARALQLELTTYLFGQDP

SMILES: CCOc1ccc(C(C)(C)COCc2cccc(Oc3ccccc3)c2)cc1
- outcome [1]: inactive
- outcome [2]: inactive
- outcome [3]: inactive

SMILES: OCC1CO1 (centres undefined)
- outcome [4]: inactive
- outcome [5]: inactive

SMILES: O=C(O)C(Cl)Cl
- outcome [4]: inactive
- outcome [6]: inactive
- outcome [7]: inactive

SMILES: CC(C)(C)N(NC(=O)c1ccc(Cl)cc1)C(=O)c1ccccc1
- outcome [8]: inactive
- outcome [9]: inactive
- outcome [2]: inactive
- outcome [3]: inactive
- outcome [5]: inactive

SMILES: CCC1(c2ccccc2)C(=O)N=C(O)NC1=O (centres undefined)
- outcome [1]: inactive
- outcome [3]: inactive

SMILES: FC(F)(F)c1ccc(Cl)cc1
- outcome [4]: inactive
- outcome [2]: inactive
- outcome [3]: inactive

SMILES: Cc1cccc(N)c1
- outcome [4]: inactive
- outcome [10]: inactive

SMILES: CN(C)C(=O)Cl
- outcome [6]: inactive

SMILES: O=P(OCC(Br)CBr)(OCC(Br)CBr)OCC(Br)CBr (centres undefined)
- outcome [4]: inactive
- AC50 [8]: 26.7 µM (active)
- outcome [9]: inactive
- outcome [2]: inactive
- outcome [3]: inactive
- outcome [6]: inactive
- AC50 [5]: 0.423 µM (active)

SMILES: CC(C)(C)c1ccc(O)cc1
- outcome [11]: inactive

SMILES: CC(C)(C)c1ccccc1OP(=O)(Oc1ccccc1)Oc1ccccc1
- outcome (PGR (gene 5241)): inactive

SMILES: CCCCOCCOP(=O)(OCCOCCCC)OCCOCCCC
- outcome [4]: inactive
- outcome [2]: inactive
- outcome [3]: inactive
- outcome [10]: inactive
- AC50 [5]: 5.67 µM (active)

SMILES: CC(Cc1ccc(OCC(=O)O)cc1)NCC(O)c1csc(C(F)(F)F)n1 (centres undefined)
- outcome [4]: inactive
- outcome [2]: inactive
- outcome [3]: inactive

SMILES: CCOS(=O)(=O)OCC
- outcome [4]: inactive
- outcome [1]: inactive
- outcome [2]: inactive
- outcome [12]: inactive

SMILES: Cc1ccc([N+](=O)[O-])cc1C
- outcome [1]: inactive
- outcome [2]: inactive
- outcome [3]: inactive

SMILES: CO/N=C(/C(=O)OC)c1ccccc1COc1ccccc1C
- AC50 [4]: 50 µM (active)
- outcome [8]: inactive
- outcome [9]: inactive
- outcome [13]: inactive
- outcome [5]: inactive

SMILES: Nc1ccc2ccccc2c1
- outcome [4]: inactive
- outcome [1]: inactive
- outcome [2]: inactive
- outcome [3]: inactive
- outcome [12]: inactive

SMILES: CCCN(CCC)c1c([N+](=O)[O-])cc(C(C)C)cc1[N+](=O)[O-]
- AC50 [4]: 36.8 µM (active)
- AC50 [1]: 50 µM (active)
- AC50 [2]: 56.9 µM (active)
- outcome [3]: inactive
- outcome [14]: inactive

SMILES: CCCCN(CCCC)N=O
- outcome [1]: inactive
- outcome [2]: inactive
- outcome [6]: inactive
- outcome [5]: inactive
- AC50 [7]: 25 µM (active)

SMILES: [N-]=[N+]=[N-]
- outcome [4]: inactive
- outcome [8]: inactive

SMILES: ClC1=C(Cl)C2(Cl)C3C(Cl)C(Cl)CC3C1(Cl)C2(Cl)Cl (centres undefined)
- AC50 [8]: 38.1 µM (active)
- AC50 [9]: 48.4 µM (active)
- outcome [2]: inactive
- outcome [3]: inactive
- outcome [6]: inactive
- outcome [15]: inactive
- outcome [12]: inactive
- outcome [14]: inactive

SMILES: c1ccc2c(c1)sc1ccccc12
- outcome [4]: inactive
- AC50 [15]: 0.179 µM (active)
- outcome [15]: inactive

SMILES: C=CC(=O)OCC(CC)(COC(=O)C=C)COC(=O)C=C
- AC50 [15]: 14 µM (active)
